Screens from PubChem BioAssay.
Hits are enriched below; roughly 1.7% of the tested compounds scored in any of these assays.
PfHsp40 yeast – rescue of PfHsp40-mediated yeast toxicity | S. cerevisiae expressing PfHsp40, growth rescue, ATP luminescence | growth rescue, % at 12.5 µM | 340,000 tested, 0.68% active; in the data active = growth rescue above about 28%, passing the limit was not always enough; inconclusive = no clear call, values can overlap the other calls;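 also: yeast W303a lacking pdr1 and pdr3 grown in galactose medium; growth measured after three days at 30 °C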
MazEF act – increases E. coli MazEF RNase cleavage of RNA; P0AE70; FAM/BHQ RNA-DNA oligo cleavage fluorescence, 5 h; activation, % at 20 µM; 350,000 tested, 0.32% active; in the data active = activation above about 50%
Target sequence (P0AE70 whole entry, looked up): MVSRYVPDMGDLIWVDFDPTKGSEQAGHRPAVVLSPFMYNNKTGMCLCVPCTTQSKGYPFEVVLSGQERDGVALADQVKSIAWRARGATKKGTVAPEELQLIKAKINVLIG
Vc quorum ag – inducers of Vibrio cholerae quorum light production without autoinducers | activation, % at 18.7 µM | AID 588436 | 350,000 tested, 0.16% active | V. cholerae BH1578 lux reporter, luminescence, 6 h; in the data active = activation mostly above about 9.7%, no sharp cut-off; inconclusive = no clear call, values can overlap the other calls; inactive = mostly below about 3.7%
BJeLR viability – BJeLR cell viability loss; BJeLR (HRASV12) viability, CellTiter-Glo ATP luminescence, 48 h; inhibition, % (test concentration not listed); 300,000 tested, 0.17% active; AID 1554; in the data active = inhibition above about 50%; inconclusive = no clear call, values can overlap the other calls
VHR inh abs – blocks human VHR1 dual specificity phosphatase. P51452. recombinant VHR phosphatase, pNPP absorbance. inhibition, % at 13.3 µM. 290,000 tested, 0.52% active; in the data active = inhibition above about 50%
Target sequence (P51452 whole entry, looked up): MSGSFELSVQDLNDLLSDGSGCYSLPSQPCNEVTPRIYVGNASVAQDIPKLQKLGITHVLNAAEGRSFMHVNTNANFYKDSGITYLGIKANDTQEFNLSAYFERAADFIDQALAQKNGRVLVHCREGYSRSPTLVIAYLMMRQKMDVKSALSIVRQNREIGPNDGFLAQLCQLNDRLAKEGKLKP
SARS 3CLpro inh – SARS-CoV 3CLpro protease inhibition; inhibition, % at 6 µM; recombinant SARS-CoV 3CLpro, quenched FRET peptide cleavage; 290,000 tested, 0.14% active; AID 1706; P0C6X7; in the data active = inhibition above about 12%
A number is an active result; - = inactive; ? = inconclusive; . = not tested or not shown; + = active, no number.

SMILES	PfHsp40 yeast	MazEF act	Vc quorum ag	BJeLR viability	VHR inh abs	SARS 3CLpro inh
COCCCn1c(=O)/c(=C\c2ccccc2OC(F)F)s/c1=C(/C#N)C(=O)NC(C)C	-	303.4	-	-	-	-
CC1=C(C(=O)OC2CCCC2)C(c2coc3ccccc3c2=O)C2=C(CC(C)(C)CC2=O)N1 (configuration not stated)	93	-	-	-	-	-
COc1ccc(-c2nnc(NC(=O)c3ccc(S(=O)(=O)N4CCc5ccccc5C4)cc3)o2)cc1	-	-	-	76	-	-
CN(C)C(=O)c1ccc(NC(=O)c2sccc2-c2ccccc2)cc1	-	-	-	-	56.9	-
c1ccc(-c2nnnn2-c2ccccc2)cc1	-	-	-	-	-	-
O=C(c1ccc([N+](=O)[O-])o1)N1CCc2ccccc21	-	-	-	-	-	-
Cn1cccc1/C=N/NC(=O)c1sc2cc(Cl)ccc2c1Cl	.	.	.	-	-	-
Cn1c(N/N=C/c2cc3ccccc3nc2Cl)nc2ccccc21	-	206.8	-	-	-	-
COc1ccc(OC)c(NC(=O)Nc2ccc3c(c2)CCC3)c1	-	-	-	-	-	-
CCC(C)NC(=O)CCC(=O)OC1O[C@H]2OC3(C)CC[C@H]4[C@H](C)CCC(C1C)C24OO3 (some centres not stated)	101.4	-	-	-	-	-
CC1(c2ccccc2)NC(=O)N(CC(=O)N(CC(=O)Nc2ccccc2C(F)(F)F)Cc2ccco2)C1=O (configuration not stated)	-	-	-	.	.	.
C[C@@H]1CCC(=O)N(CC[C@H](Sc2ccccc2)c2ccccc2)CC1	-	-	-	-	-	-
Cc1cccc(C(=O)OCc2cc3ccccc3[nH]c2=O)c1	-	77.1	-	-	-	-
Cc1ccccc1S(=O)(=O)Cc1ccc(C(=O)NCCCN2CCC(C)CC2)o1	-	-	-	-	57	-
Cc1ccc(Nc2cnn(C34CC5CC(CC(CC(=O)O)(C5)C3)C4)c(=O)c2Cl)c(Cl)c1	-	-	-	-	-	-
CC1/C(=N/O)CC(c2ccccc2)NC1c1ccccc1 (configuration not stated)	-	-	-	-	-	-
COc1ccc(-n2sc3ccc(F)cc3c2=O)cc1	125.5	-	-	.	.	.
CC(=O)c1c(C)[nH]c(C(=O)OCC(=O)c2ccc3c(c2)NC(=O)CO3)c1C	-	-	-	.	.	.
CCOC(=O)c1c(C)n(-c2ccc(C)cc2)c2ccc(OCC(O)CNCC3CCCO3)cc12 (configuration not stated)	-	-	-	-	-	-
CC(NCc1ccc(OCC(N)=O)cc1)C12CC3CC(CC(C3)C1)C2 (configuration not stated)	-	-	-	-	-	-
CN(N=Nc1ccc([N+](=O)[O-])cc1)c1ccccc1	-	+	-	-	-	-
CCOc1ccc(-n2c(=O)c3sccc3n(CC(=O)NC3CCCCC3)c2=O)cc1	-	-	-	-	-	-
COc1ccc(-c2csc(NC(=O)c3ccc(S(=O)(=O)N4CCc5ccccc5C4)cc3)n2)cc1	-	-	-	-	-	-
O=C(NCc1ccc(Cl)cc1)C1CCN(S(=O)(=O)c2ccc(N3CCCC3=O)cc2)CC1	-	-	-	-	-	-
COc1ccc(/C=N/Nc2ccc([N+](=O)[O-])cc2)cc1Cn1cc([N+](=O)[O-])cn1	-	-	-	-	-	-
SMILES	PfHsp40 yeast	MazEF act	Vc quorum ag	BJeLR viability	VHR inh abs	SARS 3CLpro inh
CCOC(=O)c1ccc(N=Cc2nc(-c3ccccc3)oc2OC(C)=O)cc1	-	-	-	-	-	-
O=C(NCCN1CCOCC1)C1CC(=O)N(c2ccc(Cl)cc2)C1 (configuration not stated)	-	-	-	-	50.0	-
O=S(=O)(/N=C/c1c(O)ccc2ccccc12)c1ccccc1	-	-	-	-	53.9	-
CN(C(=O)c1ccc2c(=O)n3c(nc2c1)CCCCC3)c1ccccc1	-	-	-	-	52.9	-
COc1cc(C2c3cc4c(cc3C(OC3OC5COC(c6cccs6)OC5C(O)C3O)C3COC(=O)C23)OCO4)cc(OC)c1O (configuration not stated)	-	-	-	73	-	-
O=C(NC1CCSC1=O)c1ccc(Cl)cc1 (configuration not stated)	-	-	-	-	51.6	-
Cc1c(C=NNC(=O)c2ccc(Br)cc2)c2ccccn2c1C(=O)c1ccncc1	-	59	-	.	.	.
CCOc1ccccc1N1CCN(Cc2ccc(OC)c(OC)c2)CC1	-	-	-	.	-	-
CN(C)CCOC(=O)C12CC3CC(CC(C3)C1)C2	-	-	-	-	-	-
CC1(C)C2CCC(C2)C1(C)NC(=O)CNCc1cccs1 (configuration not stated)	-	-	-	-	51	-
CCCC(=O)Nc1ccc(S(=O)(=O)Nc2cc(OC)ncn2)cc1	-	-	-	-	-	-
COCCCNC(=O)Cc1ccc(S(=O)(=O)N2CCOCC2)s1	-	-	-	.	.	.
COc1ccc(C2N(c3ccccn3)C(=O)C3CCCN32)c(OC)c1 (configuration not stated)	-	-	-	-	-	-
Clc1cccc(N/N=C(\Cc2nc3ccccc3[nH]2)c2ccccc2)c1	426	72	-	-	-	-
CC(=O)c1ccccc1OCCCN1CCCCC1	-	-	-	-	-	-
O=C(NC1CCCCC1)C(c1ccc(Cl)cc1)N(C(=O)c1ccccn1)c1cccnc1 (configuration not stated)	.	.	.	-	57	-
Cn1c(O)c(C=Nc2ccc(N3CCOCC3)cc2)c(=O)n(C)c1=S	68.0	-	-	-	-	-
O=C(O)c1cccc2c1NC(C(=O)O)C1CC(Sc3ccccc3[N+](=O)[O-])C(Cl)C21 (configuration not stated)	55	-	-	.	-	-
O=c1[nH]c2ccc(N=Cc3c(O)ccc4cc(Br)ccc34)cc2[nH]1	-	256	-	-	-	-
O=C(Nc1ccc(Oc2ccccc2)nc1)C1CCCCN1Cc1ccc(OCCO)cc1 (configuration not stated)	-	-	-	-	-	-
CCCCN(C(=O)NC(=O)Nc1ccccc1OCC)S(C)(=O)=O	-	-	37.7	-	-	-
Cc1ccccc1NC(=O)CCNS(=O)(=O)c1cccc2nsnc12	-	-	-	-	-	-
CN(CC(=O)Nc1ccc(Cl)c(C(F)(F)F)c1)C(=O)c1cn2ccccc2n1	-	-	-	-	.	.
O=c1[nH]c(C2CCCN(S(=O)(=O)c3ccccc3)C2)nc2c1nnn2Cc1cccc(Cl)c1 (configuration not stated)	-	-	-	-	-	-
Nc1c(C(=O)NC2CCCC2)sc2nc(-c3cccs3)ccc12	-	52	-	-	-	-
SMILES	PfHsp40 yeast	MazEF act	Vc quorum ag	BJeLR viability	VHR inh abs	SARS 3CLpro inh
COc1ccc(N2C(=O)C3C4C=CC(C5CC45)C3C2=O)c([N+](=O)[O-])c1 (configuration not stated)	-	-	16.7	-	-	-
O=C(NCC(c1ccco1)N1CCCC1)c1ccc(S(=O)(=O)Nc2ccc(F)cc2)cc1 (configuration not stated)	-	-	-	.	.	.
O=C(CSCC(=O)Nc1ccccc1)N/N=C/c1c(O)ccc2ccccc12	?	86.2	-	-	-	-
Cc1ccc(SCCNC(=O)c2ccc(C)c([N+](=O)[O-])c2)cc1	48	-	-	-	-	-
COc1ccc2c(c1)c1nc3ccccc3nc1n2CC(=O)OC(C)C	-	370	-	-	-	-
CCOC(=O)COc1ccccc1/C=C\[N+](=O)[O-]	71	-	-	-	-	-
